Test results published in the supplement of paper PMC4466140.

B1: unnamed (peptide)
chain: EEEEEHPPLPARRKS

Molecular target: AgAbp1
Assay: SPOT peptide array binding signal intensity (averaged, normalized) (arbitrary units (background-subtracted, floor 0; scale differs between SH3 domains)); higher = stronger binding of the SH3 domain to the peptide
Outline: (§1)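 GST-fused SH3 domains, from four yeast species, were produced in E. coli BL21(DE3) and captured on glutathione Sepharose. Membranes of cellulose carrying synthetic 15-mer peptides, in which cysteines had been replaced by serines, were exposed to each domain at 10 μg/ml overnight at 4°C in TBS-based blocking buffer. After anti-GST antibody, an HRP anti-mouse secondary and luminol, spots were imaged and quantified using Genespotter. Binding signal is normalized and background-subtracted spot intensity, averaged over replicates, in arbitrary units that differ between domains.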

Question: For B1, which “SPOT peptide array binding signal intensity” value is on record?
Answer: ≤ 0

Molecular target: AgBbc1
Assay: as above
Outline: as §1

Question: Which “SPOT peptide array binding signal intensity” value does the source give for B1 here?
Answer: 23.2

Molecular target: AgBem1-D1
Assay: as above
Outline: as §1

Question: How did the “SPOT peptide array binding signal intensity” value turn out when B1 was run?
Answer: ≤ 0

Molecular target: AgBzz1-D1
Assay: as above
Outline: as §1

Question: With B1 as the binder, how does the “SPOT peptide array binding signal intensity” value read?
Answer: 9

Molecular target: AgBzz1-D2
Assay: as above
Outline: as §1

Question: How did the “SPOT peptide array binding signal intensity” value turn out when B1 was run?
Answer: 27.5

Molecular target: AgCyk3
Assay: as above
Outline: as §1

Question: For B1, which “SPOT peptide array binding signal intensity” value is on record?
Answer: ≤ 0

Molecular target: AgFus1
Assay: as above
Outline: as §1

Question: B1 was tested. Which “SPOT peptide array binding signal intensity” value did it give?
Answer: ≤ 0

Molecular target: AgHof1
Assay: as above
Outline: as §1

Question: For B1, which “SPOT peptide array binding signal intensity” value is on record?
Answer: 3

Molecular target: AgHse1
Assay: as above
Outline: as §1

Question: How did the “SPOT peptide array binding signal intensity” value turn out when B1 was run?
Answer: 3.5

Molecular target: AgLsb1
Assay: as above
Outline: as §1

Question: B1 was tested. Which “SPOT peptide array binding signal intensity” value did it give?
Answer: 20.5

Molecular target: AgLsb4
Assay: as above
Outline: as §1

Question: B1 was tested. Which “SPOT peptide array binding signal intensity” value did it give?
Answer: 7880

Molecular target: AgMyo5
Assay: as above
Outline: as §1

Question: B1 was tested. Which “SPOT peptide array binding signal intensity” value did it give?
Answer: 0.5

Molecular target: AgNbp2
Assay: as above
Outline: as §1

Question: With B1 as the binder, how does the “SPOT peptide array binding signal intensity” value read?
Answer: ≤ 0

Molecular target: AgRvs167
Assay: as above
Outline: as §1

Question: With B1 as the binder, how does the “SPOT peptide array binding signal intensity” value read?
Answer: 61

Molecular target: AgSho1
Assay: as above
Outline: as §1

Question: Which “SPOT peptide array binding signal intensity” value does the source give for B1 here?
Answer: 8

Molecular target: AgSla1-D1-D2
Assay: as above
Outline: as §1

Question: Which “SPOT peptide array binding signal intensity” value does the source give for B1 here?
Answer: 4.5

Molecular target: AgSla1-D3
Assay: as above
Outline: as §1

Question: With B1 as the binder, how does the “SPOT peptide array binding signal intensity” value read?
Answer: ≤ 0

Molecular target: CaAbp1-D1
Assay: as above
Outline: as §1

Question: How did the “SPOT peptide array binding signal intensity” value turn out when B1 was run?
Answer: 8.5

Molecular target: CaAbp1-D2
Assay: as above
Outline: as §1

Question: How did the “SPOT peptide array binding signal intensity” value turn out when B1 was run?
Answer: ≤ 0

Molecular target: CaBbc1
Assay: as above
Outline: as §1

Question: B1 was tested. Which “SPOT peptide array binding signal intensity” value did it give?
Answer: 50.5

Molecular target: CaBem1-D1
Assay: as above
Outline: as §1

Question: Which “SPOT peptide array binding signal intensity” value does the source give for B1 here?
Answer: ≤ 0

Molecular target: CaBzz1-D1
Assay: as above
Outline: as §1

Question: For B1, which “SPOT peptide array binding signal intensity” value is on record?
Answer: ≤ 0

Molecular target: CaBzz1-D2
Assay: as above
Outline: as §1

Question: Which “SPOT peptide array binding signal intensity” value does the source give for B1 here?
Answer: ≤ 0

Molecular target: CaCyk3
Assay: as above
Outline: as §1

Question: How did the “SPOT peptide array binding signal intensity” value turn out when B1 was run?
Answer: ≤ 0

Molecular target: CaFus1
Assay: as above
Outline: as §1

Question: How did the “SPOT peptide array binding signal intensity” value turn out when B1 was run?
Answer: 9.5

Molecular target: CaHof1
Assay: as above
Outline: as §1

Question: For B1, which “SPOT peptide array binding signal intensity” value is on record?
Answer: 8.5

Molecular target: CaHse1
Assay: as above
Outline: as §1

Question: Which “SPOT peptide array binding signal intensity” value does the source give for B1 here?
Answer: 13

Molecular target: CaLsb1
Assay: as above
Outline: as §1

Question: For B1, which “SPOT peptide array binding signal intensity” value is on record?
Answer: 10.8

Molecular target: CaLsb4
Assay: as above
Outline: as §1

Question: How did the “SPOT peptide array binding signal intensity” value turn out when B1 was run?
Answer: 5520

Molecular target: CaMyo5
Assay: as above
Outline: as §1

Question: How did the “SPOT peptide array binding signal intensity” value turn out when B1 was run?
Answer: 1.75

Molecular target: CaNbp2
Assay: as above
Outline: as §1

Question: B1 was tested. Which “SPOT peptide array binding signal intensity” value did it give?
Answer: ≤ 0

Molecular target: CaRvs167
Assay: as above
Outline: as §1

Question: Which “SPOT peptide array binding signal intensity” value does the source give for B1 here?
Answer: 408

Molecular target: CaRvs167-3
Assay: as above
Outline: as §1

Question: How did the “SPOT peptide array binding signal intensity” value turn out when B1 was run?
Answer: 6.5

Molecular target: CaSho1
Assay: as above
Outline: as §1

Question: Which “SPOT peptide array binding signal intensity” value does the source give for B1 here?
Answer: ≤ 0

Molecular target: CaSla1-D1-D2
Assay: as above
Outline: as §1

Question: Which “SPOT peptide array binding signal intensity” value does the source give for B1 here?
Answer: ≤ 0

Molecular target: CaSla1-D3
Assay: as above
Outline: as §1

Question: For B1, which “SPOT peptide array binding signal intensity” value is on record?
Answer: ≤ 0

Molecular target: ScAbp1
Assay: as above
Outline: as §1

Question: How did the “SPOT peptide array binding signal intensity” value turn out when B1 was run?
Answer: ≤ 0

Molecular target: ScBbc1
Assay: as above
Outline: as §1

Question: With B1 as the binder, how does the “SPOT peptide array binding signal intensity” value read?
Answer: 6.25

Molecular target: ScBem1-D1
Assay: as above
Outline: as §1

Question: With B1 as the binder, how does the “SPOT peptide array binding signal intensity” value read?
Answer: 0.5

Molecular target: ScBzz1-D1
Assay: as above
Outline: as §1

Question: How did the “SPOT peptide array binding signal intensity” value turn out when B1 was run?
Answer: 16

Molecular target: ScBzz1-D2
Assay: as above
Outline: as §1

Question: Which “SPOT peptide array binding signal intensity” value does the source give for B1 here?
Answer: 27.5

Molecular target: ScCyk3
Assay: as above
Outline: as §1

Question: With B1 as the binder, how does the “SPOT peptide array binding signal intensity” value read?
Answer: ≤ 0

Molecular target: ScFus1
Assay: as above
Outline: as §1

Question: How did the “SPOT peptide array binding signal intensity” value turn out when B1 was run?
Answer: 4

Molecular target: ScHof1
Assay: as above
Outline: as §1

Question: Which “SPOT peptide array binding signal intensity” value does the source give for B1 here?
Answer: 4.25

Molecular target: ScHse1
Assay: as above
Outline: as §1

Question: With B1 as the binder, how does the “SPOT peptide array binding signal intensity” value read?
Answer: ≤ 0

Molecular target: ScLsb1
Assay: as above
Outline: as §1

Question: For B1, which “SPOT peptide array binding signal intensity” value is on record?
Answer: 444

Molecular target: ScLsb2
Assay: as above
Outline: as §1

Question: Which “SPOT peptide array binding signal intensity” value does the source give for B1 here?
Answer: 17

Molecular target: ScLsb3
Assay: as above
Outline: as §1

Question: With B1 as the binder, how does the “SPOT peptide array binding signal intensity” value read?
Answer: 9930

Molecular target: ScLsb4
Assay: as above
Outline: as §1

Question: B1 was tested. Which “SPOT peptide array binding signal intensity” value did it give?
Answer: 3690

Molecular target: ScMyo3
Assay: as above
Outline: as §1

Question: B1 was tested. Which “SPOT peptide array binding signal intensity” value did it give?
Answer: ≤ 0

Molecular target: ScMyo5
Assay: as above
Outline: as §1

Question: B1 was tested. Which “SPOT peptide array binding signal intensity” value did it give?
Answer: ≤ 0

Molecular target: ScNbp2
Assay: as above
Outline: as §1

Question: With B1 as the binder, how does the “SPOT peptide array binding signal intensity” value read?
Answer: ≤ 0

Molecular target: ScPex13
Assay: as above
Outline: as §1

Question: For B1, which “SPOT peptide array binding signal intensity” value is on record?
Answer: 656

Molecular target: ScRvs167
Assay: as above
Outline: as §1

Question: B1 was tested. Which “SPOT peptide array binding signal intensity” value did it give?
Answer: 1940

Molecular target: ScSho1
Assay: as above
Outline: as §1

Question: Which “SPOT peptide array binding signal intensity” value does the source give for B1 here?
Answer: ≤ 0

Molecular target: ScSla1-D1-D2
Assay: as above
Outline: as §1

Question: Which “SPOT peptide array binding signal intensity” value does the source give for B1 here?
Answer: 102

Molecular target: ScSla1-D3
Assay: as above
Outline: as §1

Question: With B1 as the binder, how does the “SPOT peptide array binding signal intensity” value read?
Answer: ≤ 0

Molecular target: SpAbp1-D1
Assay: as above
Outline: as §1

Question: B1 was tested. Which “SPOT peptide array binding signal intensity” value did it give?
Answer: ≤ 0

Molecular target: SpBbc1
Assay: as above
Outline: as §1

Question: With B1 as the binder, how does the “SPOT peptide array binding signal intensity” value read?
Answer: 1.5

Molecular target: SpBzz1-D1
Assay: as above
Outline: as §1

Question: Which “SPOT peptide array binding signal intensity” value does the source give for B1 here?
Answer: 17

Molecular target: SpBzz1-D2
Assay: as above
Outline: as §1

Question: Which “SPOT peptide array binding signal intensity” value does the source give for B1 here?
Answer: 2

Molecular target: SpCyk3
Assay: as above
Outline: as §1

Question: B1 was tested. Which “SPOT peptide array binding signal intensity” value did it give?
Answer: ≤ 0

Molecular target: SpHof1
Assay: as above
Outline: as §1

Question: For B1, which “SPOT peptide array binding signal intensity” value is on record?
Answer: 0.5

Molecular target: SpHof1-2
Assay: as above
Outline: as §1

Question: B1 was tested. Which “SPOT peptide array binding signal intensity” value did it give?
Answer: 1

Molecular target: SpHof1-3
Assay: as above
Outline: as §1

Question: B1 was tested. Which “SPOT peptide array binding signal intensity” value did it give?
Answer: 1

Molecular target: SpHse1
Assay: as above
Outline: as §1

Question: How did the “SPOT peptide array binding signal intensity” value turn out when B1 was run?
Answer: 1

Molecular target: SpLsb1
Assay: as above
Outline: as §1

Question: B1 was tested. Which “SPOT peptide array binding signal intensity” value did it give?
Answer: 10

Molecular target: SpLsb4
Assay: as above
Outline: as §1

Question: B1 was tested. Which “SPOT peptide array binding signal intensity” value did it give?
Answer: 7640

Molecular target: SpMyo1
Assay: as above
Outline: as §1

Question: How did the “SPOT peptide array binding signal intensity” value turn out when B1 was run?
Answer: ≤ 0

Molecular target: SpNbp2
Assay: as above
Outline: as §1

Question: How did the “SPOT peptide array binding signal intensity” value turn out when B1 was run?
Answer: 3.5

Molecular target: SpPex13
Assay: as above
Outline: as §1

Question: B1 was tested. Which “SPOT peptide array binding signal intensity” value did it give?
Answer: ≤ 0

Molecular target: SpRvs167
Assay: as above
Outline: as §1

Question: B1 was tested. Which “SPOT peptide array binding signal intensity” value did it give?
Answer: 1510

Molecular target: SpSla1-D1-D2
Assay: as above
Outline: as §1

Question: Which “SPOT peptide array binding signal intensity” value does the source give for B1 here?
Answer: ≤ 0

Molecular target: SpSla1-D3
Assay: as above
Outline: as §1

Question: How did the “SPOT peptide array binding signal intensity” value turn out when B1 was run?
Answer: 5
